Assay results reported in PubChem BioAssay (EPA / NIEHS).
Activity calls are given as the source filed them. Rule for the calls: active = hit-call score of the fitted dose curve at least 0.9, where 1 is the maximum; inactive = score below 0.9.

Experiments:
[1] = ATG_GRE_CIS: Attagene CIS-FACTORIAL HepG2 Assay for human Glucocorticoid Response Elements (GRE) (AID 2282947); conditions: HepG2 GRE cis-reporter, Attagene multiplex mRNA; actives raise or lower the signal
Summary of the method: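 Transiently transfected HepG2 cells carrying GRE cis-reporter units (endogenous TF activity) dosed 24 h; reporter mRNA quantified by RT-PCR, 6-FAM labelling, HpaI digestion and capillary electrophoresis. Bidirectional fit versus DMSO baseline.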

[2] = ATG_ISRE_CIS: Attagene CIS-FACTORIAL HepG2 Assay for human Interferon Regulatory Factor 1 (IRF1) binding to an Interferon-Stimulated Response Element (ISRE) (AID 2282948); conditions: HepG2 ISRE cis-reporter (Attagene), mRNA transcription readout; actives raise or lower the signal
Summary of the method: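 Transfected HepG2 (multiple reporter transcription units, cis elements) dosed 24 h. RNA → oligo(dT) RT → PCR → 6-FAM primer extension → HpaI → CE. DMSO = negative control/baseline.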

[3] = ATG_M_32_CIS: Attagene CIS-FACTORIAL HepG2 Assay for M32 Transcription Factor (Internal Marker) (AID 2282949); conditions: HepG2 Attagene cis-factorial M32 reporter, mRNA; actives raise or lower the signal;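 note: background control marker of the multiplexed CIS panel rather than a real target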
Summary of the method: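 Fluorescent capillary electrophoresis peaks of HpaI-digested, FAM-labelled RT-PCR reporter products give the signal. Source: transiently transfected human liver HepG2 cells, 24 h after chemical dosing; bidirectional fitting against DMSO.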

[4] = ATG_M_06_CIS: Attagene CIS-FACTORIAL HepG2 Assay for M06 Transcription Factor (Internal Marker) (AID 2282950); conditions: HepG2 Attagene CIS-FACTORIAL M06 internal marker reporter; actives raise or lower the signal
Summary of the method: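 Internal background marker within multiplexed cis-reporter HepG2 system. Cells transiently transfected, dosed 24 h; reporter mRNA measured by RT-PCR, HpaI digestion and capillary electrophoresis. Bidirectional fit relative to DMSO.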

[5] = target: Hypoxia-inducible factor 1-alpha (Homo sapiens) (UniProt Q16665); assay: ATG_HIF1a_CIS: Attagene CIS-FACTORIAL HepG2 Assay for human Hypoxia Inducible Factor 1 (HIF1A) (AID 2282951); conditions: HepG2 Attagene cis-factorial HIF1a reporter transcription; actives raise or lower the signal
Sequence of Hypoxia-inducible factor 1-alpha (Homo sapiens) (Q16665 whole entry, looked up): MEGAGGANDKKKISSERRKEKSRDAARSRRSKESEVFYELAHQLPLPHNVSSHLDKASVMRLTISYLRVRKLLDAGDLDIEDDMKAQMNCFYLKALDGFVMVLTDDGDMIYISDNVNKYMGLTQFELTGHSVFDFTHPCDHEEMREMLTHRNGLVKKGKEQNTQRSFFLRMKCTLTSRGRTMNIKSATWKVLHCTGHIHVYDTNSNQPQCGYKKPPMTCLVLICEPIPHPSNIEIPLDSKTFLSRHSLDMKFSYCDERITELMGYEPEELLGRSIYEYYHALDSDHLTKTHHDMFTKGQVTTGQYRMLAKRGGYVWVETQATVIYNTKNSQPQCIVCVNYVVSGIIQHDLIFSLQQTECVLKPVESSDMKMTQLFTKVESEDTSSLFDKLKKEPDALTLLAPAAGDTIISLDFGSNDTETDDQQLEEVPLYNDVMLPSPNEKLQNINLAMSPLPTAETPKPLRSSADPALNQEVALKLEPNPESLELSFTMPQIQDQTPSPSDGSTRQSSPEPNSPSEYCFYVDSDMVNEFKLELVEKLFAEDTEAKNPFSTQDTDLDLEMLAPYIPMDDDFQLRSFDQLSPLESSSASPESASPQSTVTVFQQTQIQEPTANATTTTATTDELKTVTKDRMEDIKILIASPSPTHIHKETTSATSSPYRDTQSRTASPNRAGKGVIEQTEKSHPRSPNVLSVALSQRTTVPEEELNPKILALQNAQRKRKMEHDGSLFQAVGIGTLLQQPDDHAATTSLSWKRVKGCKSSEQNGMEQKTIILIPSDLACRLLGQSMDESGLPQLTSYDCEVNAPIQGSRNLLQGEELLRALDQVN
Summary of the method: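 RT-PCR/capillary electrophoresis fluorescence readout of reporter transcripts from endogenous-TF-driven cis elements in transfected HepG2 cells, 24 h exposure; activity fitted in both directions against DMSO controls.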

[6] = target: Hepatocyte nuclear factor 6 (Homo sapiens) (UniProt Q9UBC0); assay: ATG_HNF6_CIS: Attagene CIS-FACTORIAL HepG2 Assay for human Hepatocyte Nuclear Factor 6 (HNF6) (AID 2282952); conditions: HepG2 Attagene cis-factorial HNF6 reporter transcription; actives raise or lower the signal
Sequence of Hepatocyte nuclear factor 6 (Homo sapiens) (Q9UBC0 whole entry, looked up): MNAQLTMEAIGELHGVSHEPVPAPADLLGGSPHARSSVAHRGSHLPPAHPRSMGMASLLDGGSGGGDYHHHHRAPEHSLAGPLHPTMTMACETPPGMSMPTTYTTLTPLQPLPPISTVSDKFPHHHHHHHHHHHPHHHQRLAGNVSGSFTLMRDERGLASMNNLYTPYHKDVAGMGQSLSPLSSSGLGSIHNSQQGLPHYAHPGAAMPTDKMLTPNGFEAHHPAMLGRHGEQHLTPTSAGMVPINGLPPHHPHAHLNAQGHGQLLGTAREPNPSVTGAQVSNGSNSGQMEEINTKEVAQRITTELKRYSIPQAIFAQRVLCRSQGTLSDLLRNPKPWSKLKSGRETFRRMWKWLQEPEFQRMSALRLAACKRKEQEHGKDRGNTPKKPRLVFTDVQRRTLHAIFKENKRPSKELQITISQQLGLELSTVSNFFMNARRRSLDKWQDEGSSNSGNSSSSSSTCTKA
Summary of the method: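 HepG2, transient MRTU transfection (cis promoters); 24 h chemical exposure; total RNA → oligo(dT) RT → PCR → 6-FAM labelling → HpaI cut → CE; bidirectional fit vs DMSO.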

[7] = target: Heat shock factor protein 1 (Homo sapiens) (UniProt Q00613); assay: ATG_HSE_CIS: Attagene CIS-FACTORIAL HepG2 Assay for human Heat Shock Transcription Factor 1 (HSE) (AID 2282953); conditions: HepG2 HSE cis-reporter, Attagene RNA transcription; actives raise or lower the signal
Sequence of Heat shock factor protein 1 (Homo sapiens) (Q00613 whole entry, looked up): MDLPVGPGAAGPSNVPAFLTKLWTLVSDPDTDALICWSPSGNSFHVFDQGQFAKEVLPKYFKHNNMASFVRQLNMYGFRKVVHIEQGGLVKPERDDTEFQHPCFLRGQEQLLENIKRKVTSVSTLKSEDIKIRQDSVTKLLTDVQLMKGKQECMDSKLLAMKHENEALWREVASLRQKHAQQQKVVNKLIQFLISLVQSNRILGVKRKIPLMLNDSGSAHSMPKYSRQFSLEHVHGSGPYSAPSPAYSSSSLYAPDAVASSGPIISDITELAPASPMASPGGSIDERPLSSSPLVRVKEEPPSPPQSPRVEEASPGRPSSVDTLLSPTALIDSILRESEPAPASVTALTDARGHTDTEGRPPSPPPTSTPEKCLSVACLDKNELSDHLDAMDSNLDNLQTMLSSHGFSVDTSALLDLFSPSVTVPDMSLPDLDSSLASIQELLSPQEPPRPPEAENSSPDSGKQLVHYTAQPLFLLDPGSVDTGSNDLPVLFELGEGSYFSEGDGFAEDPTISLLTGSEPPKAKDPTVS
Summary of the method: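 HepG2 cells transfected with cis-promoter reporter units sensing endogenous transcription factor activity; reporter mRNA quantified 24 h post-dose by RT-PCR and capillary electrophoresis of 6-FAM-labelled products. Bidirectional fitting against DMSO.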

[8] = ATG_PBREM_CIS: Attagene CIS-FACTORIAL HepG2 Assay for human Phenobarbital-responsive Enhancer Module (PBREM) (AID 2282955); conditions: HepG2 PBREM cis-reporter, Attagene multiplexed transcription; actives raise or lower the signal
Summary of the method: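 Reporter mRNA read by RT-PCR, 6-FAM primer extension, HpaI digestion and capillary electrophoresis. Transfected HepG2 cells, 24 h compound exposure. Gain or loss of signal fitted bidirectionally relative to DMSO baseline.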

[9] = ATG_MRE_CIS: Attagene CIS-FACTORIAL HepG2 Assay for human Metal Responsive Element (MRE) (AID 2282954); conditions: HepG2 MRE cis-reporter transcription, Attagene multiplex; actives raise or lower the signal
Summary of the method: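 HepG2 cells transiently transfected with cis-element-driven reporter units; mRNA measured 24 h after dosing. Reporter transcripts quantified by RT-PCR, FAM labelling, HpaI digestion and capillary electrophoresis; bidirectional fit versus DMSO.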

Measured: AC50

CN1CCOCC1
active: [3] 100 µM
not listed: [9]
inactive: all other assays above

CCCC(=O)OC(C)(C)Cc1ccccc1
not listed: [9]
inactive: all other assays above

OC[C@H]1O[C@@H]2O[C@H]3[C@H](O)[C@@H](O)[C@@H](O[C@H]4[C@H](O)[C@@H](O)[C@@H](O[C@H]5[C@H](O)[C@@H](O)[C@@H](O[C@H]6[C@H](O)[C@@H](O)[C@@H](O[C@H]7[C@H](O)[C@@H](O)[C@@H](O[C@H]8[C@H](O)[C@@H](O)[C@@H](O[C@H]9[C@H](O)[C@@H](O)[C@@H](O[C@H]1[C@H](O)[C@H]2O)O[C@@H]9CO)O[C@@H]8CO)O[C@@H]7CO)O[C@@H]6CO)O[C@@H]5CO)O[C@@H]4CO)O[C@@H]3CO
not listed: [4]
inactive: all other assays above

COC(=O)c1ccc(C)cc1C1=NC(C)(C(C)C)C(=O)N1 (stereo unspecified) (tested in a mixture with another compound)
not listed: [3]
inactive: all other assays above

CN(C)c1cccc(O)c1
not listed: [4]
inactive: all other assays above

Nc1ccc2c(O)cc(S(=O)(=O)O)cc2c1
not listed: [4] | [5]
inactive: all other assays above

C=CC(=C)CCCC(C)(C)OC(C)=O
not listed: [4] | [7]
inactive: all other assays above

C=C(C)C1CC=C(C)C(=O)C1 (stereo unspecified)
not listed: [4] | [8]
inactive: all other assays above

CC1=NN(c2ccc(S(=O)(=O)O)cc2)C(=O)C1
not listed: [4]
inactive: all other assays above

COc1ccccc1N=Nc1c(S(=O)(=O)O)cc2cc(S(=O)(=O)O)cc(NC(C)=O)c2c1O
not listed: [5]
inactive: all other assays above

CC(C)Nc1nc(N)nc(Cl)n1
not listed: [5]
inactive: all other assays above

c1ccc(CN(Cc2ccccc2)Cc2ccccc2)cc1
not listed: [5] | [9]
inactive: all other assays above

C=C(C)CNCC
not listed: [7]
inactive: all other assays above

CCCCCCC(CO)CCCC (stereo unspecified)
not listed: [7]
inactive: all other assays above

CCO/C=C1\N=C(c2ccccc2)OC1=O
not listed: [3]
inactive: all other assays above

CC(=O)C1(C)CC2=C(CCCC2(C)C)CC1C (stereo unspecified)
active: [2] 152 µM | [6] 134 µM | [8] 100 µM
not listed: [9]
inactive: all other assays above

C=CCN(CC=C)CC=C
not listed: [7]
inactive: all other assays above

O=C(c1ccccc1)C(O)c1ccccc1 (stereo unspecified)
not listed: [3] | [7]
inactive: all other assays above

O=C(O)c1cc(C(=O)O)cc([N+](=O)[O-])c1
not listed: [3]
inactive: all other assays above

CCOC(=O)C1OC1c1ccccc1 (stereo unspecified)
active: [2] 33.5 µM
not listed: [7]
inactive: all other assays above

C=C(C#N)C(=O)OCC
active: [2] 169 µM | [7] 144 µM
not listed: [9]
inactive: all other assays above

Nc1ccn([C@H]2CS[C@@H](CO)O2)c(=O)n1
inactive: all assays above

N#Cc1ccc(CC(=O)c2cccc(C(F)(F)F)c2)cc1
active: [7] 150 µM | [9] 100 µM
not listed: [3]
inactive: all other assays above

CC(Oc1cc(Cl)ccc1Cl)C(=O)O (stereo unspecified)
not listed: [4]
inactive: all other assays above

CCCCCC(C)=O
not listed: [7]
inactive: all other assays above

C=C[Si]1(C)O[Si](C)(C=C)O[Si](C)(C=C)O[Si](C)(C=C)O1 (stereo unspecified)
not listed: [4]
inactive: all other assays above

C=CCOC(=O)CCCCCC
not listed: [3]
inactive: all other assays above

BrCc1cccc(Oc2ccccc2)c1
not listed: [4]
inactive: all other assays above

[O-]n1ccccc1=S.[O-]n1ccccc1=S.[Zn+2]
active: [2] 1.07 µM | [7] 0.937 µM
not listed: [3] | [9]
inactive: all other assays above

C=C(C)[C@@H]1CC=C(C)C(=O)C1
inactive: [2] | [3] | [4] | [6] | [9]

O=C(Nc1ccc2c(O)c(N=Nc3ccc(N=Nc4ccc(S(=O)(=O)O)cc4)cc3)c(S(=O)(=O)O)cc2c1)c1ccccc1
not listed: [1]
inactive: all other assays above

Nc1c(S(=O)(=O)O)cc(Br)c2c1C(=O)c1ccccc1C2=O
active: [9] 58 µM
not listed: [1] | [8]
inactive: all other assays above

CN(c1nccc(=O)[nH]1)C1CCN(c2nc3ccccc3n2Cc2ccc(F)cc2)CC1
not listed: [1] | [9]
inactive: all other assays above

OCC(O)c1ccccc1 (stereo unspecified)
inactive: [2] | [5] | [6] | [7] | [9]

CCN(CCN)c1cccc(C)c1
not listed: [1] | [7]
inactive: all other assays above

CCCCC1(COC(=O)CCC(=O)O)C(=O)N(c2ccccc2)N(c2ccccc2)C1=O
not listed: [1] | [5] | [8]
inactive: all other assays above

C[C@@H]1CCN(C(=O)[C@H](CCCN=C(N)N)NS(=O)(=O)c2cccc3c2NC[C@H](C)C3)[C@@H](C(=O)O)C1
not listed: [1] | [5]
inactive: all other assays above

OC[C@H]1O[C@@H](Oc2ccc(O)cc2)[C@H](O)[C@@H](O)[C@@H]1O
not listed: [1] | [5] | [8]
inactive: all other assays above

Cc1ncc([N+](=O)[O-])n1CCO
not listed: [1] | [5] | [9]
inactive: all other assays above

COC(=O)c1cccnc1
not listed: [1] | [7]
inactive: all other assays above

CS(=O)(=O)OCCCCOS(C)(=O)=O
not listed: [1] | [8]
inactive: all other assays above

CCCCC(CC)COC(C)=O (stereo unspecified)
not listed: [1] | [7]
inactive: all other assays above

Nc1c(Cl)cc(Cl)cc1[N+](=O)[O-]
not listed: [1] | [4] | [7]
inactive: all other assays above

CC(C)(CO)[C@@H](O)C(=O)NCCC(=O)O
not listed: [1] | [5] | [9]
inactive: all other assays above

COC(=O)C=C(C)CCC=C(C)C
not listed: [1] | [5] | [8]
inactive: all other assays above

CCc1ccc(O)cc1
not listed: [1]
inactive: all other assays above

CN(C)c1ccncc1
not listed: [1] | [5]
inactive: all other assays above

NCCNc1cccc2ccccc12
active: [5] 100 µM | [9] 156 µM
not listed: [1]
inactive: all other assays above

COc1ccc(N=Nc2cc(C)c(N=Nc3ccc(S(=O)(=O)O)cc3)cc2OC)cc1
active: [7] 100 µM
not listed: [1] | [9]
inactive: all other assays above

O=C1OC[C@H](Cc2cccc(O)c2)[C@H]1Cc1cccc(O)c1
active: [8] 33.5 µM
not listed: [1]
inactive: all other assays above

CC/C=C\CCOC(=O)CC
inactive: [2] | [3] | [5] | [6] | [9]

CC(C)CCCCCCc1ccc(OCCOCCO)cc1
inactive: [2] | [4] | [5] | [6] | [8]

O=CN1CCOCC1
active: [5] 51.7 µM
inactive: [2] | [6] | [7] | [9]

CC1(C)O[C@@H]2[C@@H](CO[C@@]3(COS(N)(=O)=O)OC(C)(C)O[C@@H]23)O1
not listed: [1] | [5]
inactive: all other assays above

O=[N+]([O-])c1cccc(Cl)c1
not listed: [1] | [7] | [8]
inactive: all other assays above

Cc1[nH]c(=O)c(C#N)cc1-c1ccncc1
not listed: [1] | [5]
inactive: all other assays above

Cc1ccc(OC(=O)c2ccccc2O)cc1
not listed: [1]
inactive: all other assays above

Brc1ccc(Br)c(Br)c1
not listed: [1] | [8]
inactive: all other assays above

COc1ccc(CCO)cc1
not listed: [1]
inactive: all other assays above

Cc1ccc2c(c1)C(=O)OC2=O
not listed: [3] | [7]
inactive: all other assays above

COC(C)(C)CCO
not listed: [3] | [5] | [9]
inactive: all other assays above

C=CCCCCCCCCCC
not listed: [1] | [3]
inactive: all other assays above

CCC(=O)OCCOc1ccccc1
not listed: [1] | [8]
inactive: all other assays above

CC(C)NCC(O)COc1ccc(CC(N)=O)cc1 (stereo unspecified)
inactive: [2] | [3] | [4] | [6] | [9]

CCCC(=O)C(CC)Sc1ccoc1C (stereo unspecified)
not listed: [1]
inactive: all other assays above

CC/C=C\CC/C=C/CO
not listed: [3] | [7]
inactive: all other assays above

CCCCCCCCCCCC(=O)OCC(O)CO (stereo unspecified)
not listed: [1] | [3]
inactive: all other assays above

O=C(O)c1cccnc1C(=O)O
not listed: [1] | [5] | [8]
inactive: all other assays above
